Measurements as given in PubChem BioAssay AID1259312 (Keith Lab, Institute of Cancer Science, University of …, 2017).
The whole screen tested about 4,500 compounds, of which about 200 (4.4%) were called active. This excerpt belongs to a sample that is enriched for actives. A number with no mark means an inactive call.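 The calls were made as follows: active = cell survival measured by absorbance rises more than 2.5-fold over infected cells without compound; inactive = the rest.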

Test: survival after telomere uncapping, modulators, primary screen, cell-based (AID 1259312);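 also: virus expresses mutant telomerase RNA that uncaps telomeres and kills cells; compound added 2 days after infection so exposure lasts 3 days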
Settings: HCT116 + Ad-hTR-mut, MTT, 5 d; at 10 µM, hits give high values

| Compound | fold change |
| --- | --- |
| O=c1c(C=NCc2cccs2)c(C(F)(F)F)[nH]n1-c1nc2ccccc2s1 | inactive |
| CS(=O)(=O)Nc1ccc(Br)cn1 | -1.27 |
| O=[N+]([O-])c1ccc(Cl)cc1N1CCN(CCO)CC1 | 2.17 |
| CCNC(=S)Nc1ccc(Br)cc1 | -2.77 |
| O=[N+]([O-])c1ccc(OC2OC(CO)C(O)C(O)C2O)cc1 (configuration not stated) | 1.11 |
| COc1cccc2c(C)nc(N=C(N)N)nc12 | 1.65 |
| OC[C@@H]1OC(O)[C@@H](O)[C@H](O)[C@H]1O[C@H]1O[C@H](CO)[C@@H](O)[C@H](O)[C@H]1O (some centres not stated) | 3.84 (active) |
| CCn1c(=O)n(CC)c2cc(S(=O)(=O)NC3CCCCC3)ccc21 | 1.22 |
| O=[N+]([O-])c1cc(Br)cc(C=Nc2ccc(I)cc2)c1O | inactive |
| Nc1ccc(N2CCOCC2)c(Cl)c1 | 4.13 (active) |
| O=C1N=C(N2CCOCC2)S/C1=C\C1=Cc2ccccc2OC1 | -1.34 |
| CC(=O)OC1CCC2(C)C(=CCC3C2CC[C@]2(C)C(C(C)=O)CCC32)C1 (some centres not stated) | 1.32 |
| CCOC(=O)c1csc(N)n1 | 2.59 (active) |
| CCOC(=O)C1CCN(C(=O)CC(C)C)CC1 | -1.61 |
| CC(=O)NS(=O)(=O)c1ccc(N)cc1 | -1.73 |
| COc1cc(NC(=O)CCC(=O)O)nc(OC)n1 | -1.34 |
| CN(C)CCCN1C(=O)C(O)=C(C(=O)c2cccs2)C1c1cccs1 (configuration not stated) | -1.86 |
| N#CC1=C(N)C(C#N)(C#N)C(c2ccc(Cl)cc2Cl)C2CCCC=C12 (configuration not stated) | -4.43 |
| Cc1ccc2c(c1)c1c3n2CCN(c2nc(-c4ccc(Cl)cc4)cs2)C3CCC1 (configuration not stated) | 1.42 |
| COC(=O)CNC(=O)c1ccn[nH]1 | -1.28 |
| CC(=O)N/C(=N/c1nc(C)cc(C)n1)Nc1ccc(F)cc1F | inactive |
| O=[N+]([O-])c1ccc(Cl)cc1NCc1ccco1 | -1.31 |
| O=C1Nc2ccccc2C1=Nc1ccc(SC(F)F)cc1 | active |
| CC1NC(=O)N(C(C)(C)C)C(=O)C1Cl (configuration not stated) | 3.94 (active) |
| O=C(Cn1c(C(F)(F)F)nc2ccccc21)NC1CCCCC1 | -1.95 |
| N#CC1=C(N)n2c(s/c(=C\c3ccc(O)cc3)c2=O)=C(C#N)C1c1ccc(O)cc1 (configuration not stated) | -3 |

| Compound | fold change |
| --- | --- |
| CCCCOC1CC[C@@]2(C)C(=CC[C@H]3[C@@H]4CC[C@H]([C@H](C)CCCC(C)C)[C@@]4(C)CC[C@@H]32)C1 (some centres not stated) | -1.1 |
| S=c1[nH]nc(CCc2ccccc2)n1Cc1ccccc1 | 1.25 |
| Cc1cc(C)c(C#N)c(SCc2cc(=O)[nH][nH]2)n1 | 3.11 (active) |
| COc1cc(OC)cc([C@@H]2[C@@H](C(C)(C)C)C(C#N)(C#N)[C@H]3C=Cc4ccccc4N23)c1 | 1.39 |
| COc1cc2c(cc1N=Cc1cc(Br)ccc1O)oc1ccccc12 | inactive |
| COc1ccc(S(=O)(=O)N(CCO)C2CCCCC2)cc1 | 1.31 |
| N#Cc1c(N)nc2c(c1-c1cccc(Br)c1)CCCCCC2 | -1.03 |
| O=S(=O)(Nc1ccncc1)c1ccc(Cl)cc1 | -1.23 |
| CCCCn1c(COc2ccc(Cl)cc2)n[nH]c1=S | -1.76 |
| S=C(Nc1ccccc1)N1CCCCC1 | -1.66 |
| O=[N+]([O-])c1ccc(N2CCN(S(=O)(=O)c3ccc4ccccc4c3)CC2)cc1 | -1.1 |
| O=C(O)CCCn1c(O)c(/C=C2/C=c3ccccc3=NC2=O)sc1=S | active |
| O=[N+]([O-])c1ccc(NS(=O)(=O)c2ccccc2)c([N+](=O)[O-])c1 | 3.49 (active) |
| Cc1cc(C)nc(Sc2ccc3nsnc3c2[N+](=O)[O-])n1 | 2.01 |
| COc1ccccc1OCCSc1nc2ccccc2o1 | -1.24 |
| Nc1nc(C=C(Cl)Cl)cs1 | 1.63 |
| CCCOc1ccccc1N=c1ssc2c1-c1cc(C)c(C)cc1NC2(C)C | -3.58 |
| O=C(Nc1ccc2c(c1)OCCO2)C1CC(=O)N(C2CCCCC2)C1 (configuration not stated) | -1.27 |
| O=C(NC1(C(=O)O)CCc2ccccc2C1)OCC1c2ccccc2-c2ccccc21 (configuration not stated) | -1.79 |
| CC(C)NC(=O)C(=O)NC1CC(C)(C)NC(C)(C)C1 | -2.38 |
| Cn1c(=O)c2c(nc(NCCOc3ccc(Cl)cc3)n2C)n(C)c1=O | 1.16 |
| Cn1c(Cc2ccccc2)n[nH]c1=S | -1.19 |
| O=c1[nH]nc(CSCc2ccc(Cl)cc2)[nH]1 | inactive |
| CC(C)(C)c1[nH]nc2c1C(c1ccc(F)cc1)C(C#N)=C(N)O2 (configuration not stated) | 1.28 |
| O=C1CCCN1c1ccc(S(=O)(=O)Cl)cc1 | 1.34 |
| Oc1ccc(Br)cc1C=Nc1ccc(I)cc1 | active |
